Data reported in PubChem BioAssay AID1789 (The Scripps Research Institute Molecular Screening Center, 2009).
The whole screen tested about 290,000 compounds, of which about 2,700 (0.93%) were called active. The list comes from a sample in which actives are over-represented; it also holds similar structures and randomly drawn compounds. Unmarked numbers belong to inactive results.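 Rule for the calls: active = inhibition above the screen-wide mean plus 3 SD, computed separately per campaign (cut at about 16% in these data); inactive = the rest.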

Test system: Heat shock protein HSP 90 (rabbit reticulocyte lysate; luciferase refolding)
Test: HSP90 inhibitors, primary screen, cell lysate, luminescence (AID 1789);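 note: 0% = DMSO wells and 100% = 60 µM geldanamycin wells; inhibitors lower the luminescence because luciferase stays unfolded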
Settings: 3 h, at 5.6 µM, stronger effect = higher value

SMILES | inhibition
NC(=O)c1ccc(NC(=O)COC(=O)c2c3c(nc4ccccc24)/C(=C\c2ccc4c(c2)OCO4)CCC3)cc1 | -5.16%
CCCN1C2CCCC1CC(NC(=O)NC13CC4CC(CC(C4)C1)C3)C2 (centres undefined) | 2.81%
CC(C)(C)OC(=O)c1c(N)n(CCCN2CCCC2=O)c2nc3ccccc3nc12 | 17.2% (active)
Cc1ccc(/C=C2/SC(=S)N(CCC(=O)NCCCN3CCOCC3)C2=O)cc1 | -1.06%
Brc1ccc(-c2nnc(-c3ccccc3)o2)o1 | -0.79%
CC(C)CNC(=O)CC(NCC(C)C)C(=O)O (centres undefined) | 21.9% (active)
CCCn1nc(NC(=O)C(C)C)c2cc3cc(OC)ccc3nc21 | -7.87%
O=C(Cc1ccsc1)N1CCN(S(=O)(=O)c2cc(C(F)(F)F)cc(C(F)(F)F)c2)CC1 | -2.85%
COc1cc(C(=O)OCC(=O)NC(C)CCc2ccccc2)cc(OC)c1OC (centres undefined) | 0.2%
O=C1CSC(c2ccccc2)N1c1nc(-c2ccc(Cl)cc2Cl)cs1 (centres undefined) | -0.17%
CC(C)CC[n+]1ccn(C2=C([O-])c3ccccc3C(=O)/C2=N\S(=O)(=O)c2ccccc2)c1 | 6.11%
CCOC(=O)N1CCC(NC(=O)CCc2ccccc2)CC1 | 2.73%
Cc1nc2cc(NC(=O)Nc3cccc(F)c3)ccc2n1C | 42.2% (active)
C=CCN(C(=O)Nc1ccc2c(c1)nc(C)n2C)c1ccccc1 | 2.61%
COc1ccc(C2=NN(c3nc4ccccc4s3)C(=O)C2)cc1 | 0.61%
Cc1ccc(-c2csc(N3CCN(c4cc5c(cc4Cl)nc(-c4ccncc4)n5CCOCCO)CC3)n2)cc1 | 0.37%
COc1ccc(CCNC(=O)C(=O)NCC2OCCN2S(=O)(=O)c2ccc(OC)c(C)c2)cc1 (centres undefined) | 3.33%
O=C(CSC(=S)N1CCOCC1)c1ccccc1 | 34.1% (active)
COCCCNC(=O)CNC(=O)c1nn(-c2ccc(OC)cc2)c(=O)c2ccccc12 | -1.14%
CCN(CC)CCN(C(=O)c1cc(Cl)sc1Cl)c1nc2cc3c(cc2s1)OCO3 | 0.85%
CCc1ccc(S(=O)(=O)N/N=C\c2ccc([N+](=O)[O-])o2)cc1 | -5.89%
O=c1c2ccccc2ncn1/N=C/c1ccccc1 | 16.4% (active)
O=c1oc(/C=C/c2ccccc2)nc2ccccc12 | 21% (active)
N#Cc1ccccc1S(=O)(=O)N1CCN(C(=O)c2cc(-c3ccccc3)nn2-c2ccccc2)CC1 | 4.37%
CCOc1ccc(C2NC(=S)NC3=C2CCc2ccccc23)cc1 (centres undefined) | 24.1% (active)

SMILES | inhibition
COc1ccc(OC)c(NC(=O)c2cccc(S(=O)(=O)N3CCN(C(C)=O)CC3)c2)c1 | 0.82%
CC(=O)c1ccc(NC(=O)Cn2c(=O)oc3ccccc32)cc1 | -5.66%
COc1ccc(NC(=O)N2CCCC2C(=O)NCc2ccccc2Cl)cc1 (centres undefined) | -3.61%
COC(=O)C1[C@H]2SC(C)(C)C(C(=O)OC)N2C(=O)N1Cc1nc2ccccc2s1 (some centres undefined) | 26.1% (active)
CCc1ccc(NC(=O)CCNS(=O)(=O)c2cccs2)cc1 | -2.78%
CCCS(=O)(=O)N1CCCC(C(=O)NCc2ccco2)C1 (centres undefined) | -2%
CCn1cc(/C=C(\NC(=O)c2ccc(C)cc2)C(=O)NCCN2CCOCC2)c2ccccc21 | 3.27%
O=C(NCc1ccco1)/C(=C\c1cccc([N+](=O)[O-])c1)NC(=O)c1ccco1 | -0.13%
CCN(CC)Cc1nc2sc(C)c(C)c2c(=O)[nH]1 | 2.4%
COc1ccc(-n2nc(C(=O)NCC(=O)Nc3cccc(C)n3)c3ccccc3c2=O)cc1 | 0.84%
COc1ccc(C(=O)Nc2ccccc2C(=O)NCc2ccco2)cc1 | -2.57%
CCCCCN(C(=O)CCC(=O)OCC(=O)NCc1ccc(OC)cc1)c1c(N)n(CCCC)c(=O)[nH]c1=O | -5.78%
COc1ccc(/C=N/Nc2nc3ccccc3c(=O)[nH]2)cc1 | 0.73%
COc1ccc(/C=N/OCC(=O)N(Cc2ccccc2)c2ccccc2C(=O)O)cc1 | -2.76%
Cc1cc(C2=NNC(=Nc3ccc(S(=O)(=O)N4CCOCC4)cc3)SC2)c(C)n1CC1CCCO1 (centres undefined) | 1.56%
COc1ccc(CC(=O)N/N=C(\C)c2ccccn2)cc1 | 2.53%
COc1cc(/C=N/NC(=O)c2ccc(N3CCCC3=O)cc2)ccc1O | -0.72%
COCCNc1ccc(-c2n[nH]c(=O)c3ccccc23)cc1[N+](=O)[O-] | 1.55%
O=C(Cc1ccccc1)Nc1ccc(C(=O)Nc2ccccc2C(=O)O)cc1 | 2.96%
CCCOc1ccccc1C(=O)NCCCC(=O)O | 1.45%
COc1ccc(Nc2ncnc3sc(-c4ccccc4)cc23)c(OC)c1 | -1.63%
COc1ccccc1CN1CCCC(N2CCN(c3ccc(F)cc3)CC2)C1 (centres undefined) | -1.44%
Clc1ccc(-c2cc(-c3ccccn3)on2)c(Cl)c1 | 38.6% (active)
CCCCOc1ccc(-c2nnc(-c3ccco3)o2)cc1 | -4.76%
